Holding throughout (experiment): NCI-60 one-dose screen, 48 h (100 = growth as untreated, 0 = no growth, -100 = all killed)
What all share (conditions): 10 µM unless noted

Test [1] relates to DU-145 prostate.
Test [2] has as its system K-562 leukemia.
In test [3] the test system is MALME-3M melanoma.
The test system of test [4] is MDA-MB-231 breast.
In test [5] the test system is RXF 393 renal.
Test [6] has as its system SF-268 CNS.
In test [7] the test system is SF-295 CNS.
Test [8] deals with SF-539 CNS.
The subject of test [9] is M14 melanoma.

Compounds without any hit were thinned out: in the full panel of roughly 83,000, 20% have a hit.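 The endpoint reported here, percent growth, reads 100 for growth as untreated, 0 for no net growth and -100 for all cells dead.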 Unmarked numbers belong to inactive results. Active and inactive are the calls of the source. The calls were made as follows: active = growth percent below 10; inactive = the rest.

For `CC(=O)c1cc(C(=O)c2ccc3c(c2)Sc2ccccc2N3)c2cc(C)ccn12`, the growth in test [1] is 0.638% (active); in test [2], 5% (active); in test [3], 68.2%; in test [4], 3.24% (active); in test [5] it was 49.3%; in test [6] it was 22.1%. Also, the growth was -1.7% (active) in test [7], -32.5% (active) in test [8] and 17.2% in test [9].

In the case of `Cc1cc2c(C(C)C)c(O)c(O)c(C=NCCCCC(=O)O)c2c(O)c1-c1c(C)cc2c(C(C)C)c(O)c(O)c(C=NCCCCC(=O)O)c2c1O`, the growth in test [1] is 63.8%; in test [2], 26.4%; in test [3], 78.8%; in [4], 40%; in [5], 57%; in test [6], 44.2%. Also, the growth was 27.3% in [7], 42.2% in test [8] and 66.9% in [9].

For the compound `CC(=O)/C=C/c1cc2cc(Cl)ccc2[nH]c1=O`, the growth in test [1] is 69.8%; in test [2] it was 50.5%; in [3], 97.2%; in [4], 84%; in test [5], 79.1%; in [6] it was 81.2%. For the same compound, the growth in test [7] was 96.9%; in test [8] it was 85.4%; in test [9], 91.2%.

For the compound `Cc1cc(C)c2c(=O)[nH]c(SCC(=O)Nc3cccc(S(=O)(=O)N(C)C)c3)nc2n1`, the growth in test [1] is 101%; in test [2], 94.1%; in test [3] it was 95.8%; in test [4], 87.6%; in test [5], 58.4%; in test [6] it was 114%. The growth was 139% in [7], 97.3% in test [8] and 100% in test [9].

For the compound `COC(=O)c1ccc(C)cc1`, the growth in test [1] was 103%; in test [2], 102%; in test [3], 108%; in [4] it was 107%; in [5] it was 106%; in test [6], 97.9%. In addition, the growth was 102% in test [7], 103% in [8] and 116% in test [9].

`Cc1ccc(S(=O)(=O)OCC(=O)Nc2ccc(C(=O)O)c(O)c2)cc1`: the growth in [1] was 100%; in [2], 70.2%; in [3], 106%; in test [4], 97.2%; in [5], 63.1%; in test [6], 97%. Also, the growth in [7] is 110%; in test [8], 96.1%; in test [9], 95.4%.

With `Nc1ccc(S(=O)(=O)c2ccc(Cl)cc2)cc1`, the growth was 104% in [1]; 109% in test [2]; 85.7% in test [3]; 92.3% in test [4]; 113% in test [5]; 96.8% in test [6]. Moreover, the growth is 98.2% in test [7], 86% in test [8] and 96.1% in test [9].

In the case of `O=C1CCCCN1CCCCC#Cc1ccccc1C#Cc1ccc([N+](=O)[O-])cc1`, the growth in test [1] was 71.1%; in test [2] it was 33.9%; in test [3], 55.7%; in [4] it was 59.3%; in test [5], 23.5%; in [6], 40.3%. The growth in test [7] was 75.9%; in test [8], 37.6%; in [9] it was 59.5%.

As to `O=C(O)C(=Cc1c2ccccc2cc2ccccc12)C(=O)O`, the growth was 118% in [1]; 100% in test [2]; 97.9% in test [3]; 103% in test [4]; 115% in test [5]; 108% in test [6]. Besides, the growth is 100% in test [7], 97.3% in test [8] and 100% in test [9].

For the compound `O=S=Nc1ccc([N+](=O)[O-])cc1`, the growth in [1] is 84.8%; in test [2], 75.6%; in test [3] it was 96.8%; in [4], 95.4%; in test [5], 111%; in test [6], 91.8%. Also, the growth is 98.9% in test [7], 95.4% in test [8] and 94% in [9].

On to `CCSc1nnc(NC(=O)COc2ccc(Cl)cc2C)s1`, for which the growth in test [1] was 106%; in [2] it was 103%; in test [3], 106%; in [4], 111%; in test [5] it was 89.3%; in test [6], 110%. Further, the growth in test [7] is 94.2%; in test [8], 103%; in test [9], 105%.

Turning to `O=c1[nH]c(CN2CCN(c3ccccc3F)CC2)nc2sc3c(c12)CCC3`, the growth in [1] was 109%; in test [2] it was 109%; in [3] it was 96.4%; in [4], 96.3%; in test [5], 160%; in test [6], 121%. The growth in [7] is 144%; in [8], 98.6%; in test [9] it was 108%.

With `CC(=O)Nc1ccc2c(c1)/C(=C\C=C/c1ccc([N+](C)(C)C)cc1)c1ccccc1-2`, the growth in test [1] was 73%; in [2], 49.5%; in test [3], 86.5%; in test [4], 63.7%; in test [5], 99.1%; in test [6] it was 48.6%. Further, the results for the growth in [7], in test [8] and in test [9] were 46.5%, 42.4% and 71.5%, respectively.

Turning to `COc1cc(-c2csc(NC(=O)c3cc(C(F)(F)F)cc(C(F)(F)F)c3)n2)cc(OC)c1OC`, the growth in test [1] was 35%; in test [2], 14.4%; in test [3], 3.36% (active); in [4], 41.1%; in test [5], 56.7%; in test [6], 35.4%. The growth was 33.9% in test [7], 56% in test [8] and 32.3% in test [9].

For `CCCCOc1nc2c(C)cccc2cc1C1CNC(=O)c2ccccc2N1` (stereo not given), the growth in [1] was 86%; in test [2], 19%; in [3], 86.1%; in test [4], 65.3%; in [5] it was 78.3%; in [6] it was 66.9%. The growth in test [7] was 52.5%; in test [8], 68.3%; in test [9] it was 54.7%.

Regarding `COc1ccc(N=C2NN=C(c3ccc(F)cc3)CS2)cc1OC`, the growth in test [1] was 103%; in [2], 107%; in test [3], 104%; in [4], 91.6%; in test [5], 78.3%; in test [6], 116%. Besides, the growth was 90.8% in test [7], 102% in test [8] and 105% in test [9].

As for `ClC1=C(Cl)C(Cl)=C(Cl)C1=Cc1ccc(Cl)cc1Cl`, the growth in test [1] was -5.47% (active); in test [2], 0.397% (active); in test [3] it was -30.8% (active); in test [4], -10.8% (active); in test [5], -94.8% (active); in test [6], -43.4% (active). Further, the growth is -16.6% (active) in test [7], -30% (active) in test [8] and -30.1% (active) in [9].

In the case of `O=S(=O)(NCCCNc1cc(-c2cn(-c3ccccc3)nc2-c2cccc(O)c2)ccn1)c1ccc(Br)cc1`, the growth was 31.3% in test [1]; -21.3% (active) in test [2]; -27.3% (active) in [3]; -20.7% (active) in [4]; 2.04% (active) in [5]; 17.9% in test [6]. The growth is -55.2% (active) in test [7], 18.9% in test [8] and 0.533% (active) in test [9].

Consider `CCCCn1c(=O)c(C2CNC(=O)c3ccccc3N2)cc2ccccc21` (stereo not given), for which the growth is 108% in test [1]; 99.3% in test [2]; 107% in test [3]; 77.5% in [4]; 111% in test [5]; 98.9% in [6]. For the same compound, the growth in test [7] is 96.8%; in test [8] it was 89.9%; in test [9], 107%.

As for `COc1ncc(-c2ccc3ncnc(Nc4cccc(Cl)c4)c3c2)cc1NS(=O)(=O)CCN1CCOCC1`, the growth in test [1] is 18.6%; in test [2] it was 45.8%; in test [3] it was -19.8% (active); in test [4], 16.4%; in [5], -30.7% (active); in test [6] it was 23%. Also, the growth in test [7] was -24.1% (active); in [8], -18.9% (active); in test [9] it was 18.1%.

Regarding `O=c1cc(C2NCCc3c2[nH]c2ccccc32)c2c(ccc3ccccc32)o1` (stereo not given), the growth is 59.6% in test [1]; 52.9% in [2]; 60.1% in test [3]; 80.7% in test [4]; 44.2% in [5]; 85.9% in test [6]. For the same compound, the growth in [7] was 81.8%; in test [8], 79.4%; in test [9], 65.2%.

`CC/C=C\C[C@H](O)C/C=C1/C(=O)C(Cl)=C[C@@H]1C/C=C\CCCC(=O)O`: the growth in [1] is 75.9%; in test [2], 3.74% (active); in test [3], 21.7%; in test [4] it was 43.5%; in test [5], 64.2%; in test [6] it was 55.9%. Also, the growth in test [7] is 89.2%; in [8], 66%; in test [9], 35.7%.

On to `CNC(=O)c1cc(Oc2ccc3c(c2)sc2nc(-c4ccc(Cl)cc4)cn23)ccn1`, for which the growth was 96.3% in test [1]; 85.8% in test [2]; 72.7% in test [3]; 77% in [4]; 83.5% in [5]; 63.3% in [6]. For the same compound, the results for the growth in test [7], in test [8] and in test [9] were 80.1%, 76% and 94.7%, respectively.

For `C=C1C(=O)O[C@H]2[C@H]1CC/C(COC(=O)NCc1cc(OC)cc(OC)c1)=C\CC[C@@]1(C)O[C@@H]21`, the growth in test [1] is -6.21% (active); in test [2], 3.43% (active); in [3], -44.1% (active); in test [4] it was -5.09% (active); in [5], -41.9% (active); in test [6], 21.4%. The growth in test [7] was 81.4%; in test [8] it was 5.25% (active); in [9] it was -31% (active).

On to `O=[N+]([O-])c1c(S(=O)(=O)O)cc2cc(S(=O)(=O)O)ccc2c1[N+](=O)[O-]`, for which the growth in test [1] was 107%; in test [2], 95.7%; in test [3], 91%; in test [4] it was 99.7%; in test [5], 109%; in [6], 99.5%. The growth in test [7] is 105%; in test [8] it was 98.4%; in test [9], 99.8%.

As for `O=C1NCC(c2cc3ccccc3[nH]c2=O)Nc2ccccc21` (stereo not given), the growth in [1] was 111%; in test [2] it was 90.2%; in [3], 96.8%; in [4] it was 97.9%; in test [5] it was 90.7%; in [6], 99.9%. The growth in test [7] is 106%; in [8], 96.5%; in test [9], 101%.

Turning to `COc1ccccc1OCC(=O)Nc1sc2c(c1C(N)=O)CCC2`, the growth in test [1] was 58.4%; in test [2], 52.5%; in test [3], 91.9%; in test [4], 92.1%; in test [5], 48.1%; in [6], 43.7%. For the same compound, the growth in test [7] is 15.2%; in test [8], 59.6%; in [9], 66.4%.

Turning to `O=C1C2=C(C(=O)c3c(O)ccc(O)c31)N(c1cccnc1)Cc1ccccc1O2`, the growth in [1] is -96.6% (active); in [2], -9.44% (active); in test [3], -80.5% (active); in test [4] it was -68.9% (active); in test [5] it was -78.8% (active); in [6], 1.4% (active). For the same compound, the growth in test [7] is 37.9%; in test [8] it was -56.1% (active); in test [9], -78% (active).

Regarding `Cc1nc2scc(-c3ccccc3)n2c(=O)c1CCO`, the growth in test [1] was 108%; in test [2] it was 98.4%; in test [3], 102%; in test [4], 97.3%; in test [5] it was 106%; in test [6], 97.5%. Also, the growth in test [7] was 102%; in test [8] it was 100%; in test [9], 101%.

For `COc1ccc(/C=C(\C#N)c2ccc([N+](=O)[O-])cc2)c2ccccc12`, the growth is 60.9% in test [1]; 44.7% in test [2]; 14.6% in test [3]; 45% in test [4]; 58.3% in [5]; 39.8% in [6]. Also, the values for the growth in test [7], in [8] and in test [9] were 70.7%, 49.4% and 65.7%, respectively.
